Assay outcomes as filed in PubChem.
PI5P4Ka inh = inhibitors of human PI5P4K alpha; PI5P4Kalpha enzyme, ADP-Glo luminescence, 60 min; hits give low values; max response, %; P48426; AID 652105; hit rate 1.2% among 330,000; active means max response of -50% or lower; inconclusive means between -30% and -50%; inactive means -30% or higher; further: value at the top dose of about 77 µM; on the % scale 0 is the no-effect control and ±100 the full control effect
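Single end-point luminescence (ADP-Glo) quantified ADP from PI5P4Kalpha turnover; ATP 5 microM final, 1 h at RT, 0.1% CHAPS and 0.28 mM EGTA in HEPES pH 7.4.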
JMJD2A Tudor inh = JMJD2A Tudor domain (human) inhibition. O75164. AlphaScreen JMJD2A-Tudor / H3K4me3 peptide binding. Potency, µM (doses to about 114 µM), without a hit: at the highest dose activity change, negative = inhibition, usual class: inhibitors. hit rate 4.4% among 390,000; further: potency means the concentration at half of the fitted maximal effect; on the % scale 0 is the no-effect control and ±100 the full control effect; nearly all actives have a fitted effect of over 50% in size
G9a block = blocks human histone lysine methyltransferase G9a; Q96KQ7; G9a H3K9 monomethylation, AlphaScreen, 2 h; Potency, µM (top dose mostly 102 µM), inactives show at the highest dose activity, negative = inhibition, most hits filed as inhibitors; hit rate 8.8% among 350,000; AID 504332; further: potency means the concentration at half of the fitted maximal effect; on the % scale 0 is the no-effect control and ±100 the full control effect; nearly all actives have a fitted effect of over 75% in size
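Using a bead-based AlphaScreen, monomethylated H3K9 product from 2 h room-temperature reactions (G9a 20 nM, peptide 500 nM, SAM 20 uM) was detected with 0.5 ug/mL rabbit anti-H3K9me1 antibody.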
BAZ2B block = blocks human BAZ2B. Potency, µM (highest dose often 114 µM), inactives show at the highest dose activity change, negative = inhibition, usual class: inhibitors. hit rate 4.4% among 360,000. AlphaScreen BAZ2B-H3K14Ac peptide displacement. Q9UIF8; further: potency means the concentration at half of the fitted maximal effect; on the % scale 0 is the no-effect control and ±100 the full control effect; nearly all actives have a fitted effect of over 60% in size
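BAZ2B (50 nM) with biotin-H3(5-23)K14Ac peptide (50 nM) in PBS pH 7.4, 0.01% Tween-20, preformed 30 min, then compound 30 min at room temperature; top concentration 110uM. AlphaScreen streptavidin donor/nickel chelate acceptor beads (10 ug/mL final), 20 min dark, signal read.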
PLK1 PBD block = inhibitors of human PLK1 polo-box domain binding. P53350. Plk1 PBD binding of FITC phosphopeptide, fluorescence polarization. Potency, µM, inactives show max response, negative = inhibition, actives largely listed as inhibitors. hit rate 2.8% among 360,000. AID 720504; further: potency means the concentration at half of the fitted maximal effect; series mostly up to about 57 µM; on the % scale 0 is the no-effect control and ±100 the full control effect; nearly all actives have a fitted effect of over 65% in size
Target sequence (P53350 whole entry, looked up, the tested form may be a part): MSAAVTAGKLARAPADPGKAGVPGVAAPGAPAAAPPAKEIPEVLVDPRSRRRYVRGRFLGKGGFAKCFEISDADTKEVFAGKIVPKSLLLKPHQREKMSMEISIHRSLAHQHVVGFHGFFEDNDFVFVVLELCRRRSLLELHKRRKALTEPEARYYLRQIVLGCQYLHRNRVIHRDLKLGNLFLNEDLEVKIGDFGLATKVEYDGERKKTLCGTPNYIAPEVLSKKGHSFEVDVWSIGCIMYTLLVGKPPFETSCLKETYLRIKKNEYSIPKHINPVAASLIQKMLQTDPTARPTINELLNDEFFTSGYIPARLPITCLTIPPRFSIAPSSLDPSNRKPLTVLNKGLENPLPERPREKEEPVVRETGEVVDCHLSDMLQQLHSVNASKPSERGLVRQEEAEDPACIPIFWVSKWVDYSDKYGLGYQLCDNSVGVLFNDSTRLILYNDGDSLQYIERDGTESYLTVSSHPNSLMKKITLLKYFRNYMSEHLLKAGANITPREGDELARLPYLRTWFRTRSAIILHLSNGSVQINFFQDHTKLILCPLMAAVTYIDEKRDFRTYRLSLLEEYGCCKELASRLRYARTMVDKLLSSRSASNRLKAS
HP1b binding inh = HP1-beta chromodomain-methylated histone interaction inhibition | AlphaScreen HP1-beta / biotin-H3K9me3 peptide binding | Potency, µM (highest dose often 114 µM), inactives show at the top dose activity change, negative = inhibition, hits mostly inhibitors | hit rate 0.56% among 390,000; further: potency means the concentration at half of the fitted maximal effect; nearly all actives have a fitted effect of over 70% in size
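HP1-beta protein (50 nM final) preincubated 30 min at room temperature with biotinylated H3(1-18)K9me3 peptide (50 nM) in PBS pH 7.4, 0.01% Tween-20, then compound added for 30 min. AlphaScreen streptavidin donor/nickel chelate acceptor beads (10 ug/mL final), 30 min dark, luminescence read.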
Starred values were filed as active, the others as inactive; ? = inconclusive; · = not tested or not shown; [ ] = dose if it differs, or a comment. This is a sample that favours compounds with a hit; in the whole collection about 12% have one here. Unless noted, the call rests on the fitted dose curve; in most records, active means well fitted curve in the direction sought with a large enough effect; inconclusive means small, poorly fitted or top-dose-only effect, or another doubt; inactive means no such curve, though single readings can be large; an effect the other way counts as inactive or inconclusive.

SMILES | PI5P4Ka inh | JMJD2A Tudor inh | G9a block | BAZ2B block | PLK1 PBD block | HP1b binding inh
O=C(NCCc1ccccc1)c1ccc(-c2ccccc2Cl)o1 | 4 | 25% | 45µM* | -14% | -16% | 9%
COc1ccc(C(=O)N(Cc2ccccc2)Cc2ccccc2)c(O)c1 | · | -12% | · | · | · | ·
CC1(C(=O)NS(=O)(=O)c2cccc(F)c2)CCN1C(=O)Cc1cccc2ccccc12 (stereo unspecified) | 0 | · | · | · | -7% | ·
Cc1ccc2c(c1)c(-c1csc(N)n1)c(C)n2C | -10 | ? | 45µM* | ? | -6% | ?
Cc1ccc(CNc2ncnc3ccc(-c4ccc5c(c4)OCO5)cc23)o1 | · | 45µM* | · | · | · | ·
Cc1cccc(CN2C(=O)CCSc3ccc(Cl)cc32)c1 | 3 | -18%[11.4 µM] | 42% | 27% | 27µM* | 28%
COc1ccc(S(=O)(=O)N2CCOCC2)cc1NC(=O)CSc1ccc(F)cc1 | -5 | -6% | 13%[12.7 µM] | -18% | -20% | 26%
Cc1ccc(S(=O)(=O)C(CNC(=O)COc2ccccc2)c2cccs2)cc1 (stereo unspecified) | · | 25µM* | 11µM* | ? | · | 20µM*
CCn1c(=O)n(CC)c2cc(NC(=O)CSc3ccc([N+](=O)[O-])cn3)ccc21 | 0 | 0% | -5% | -20% | -2% | 19%
C=CCN1C(=O)CN=C1Nc1cc(C)cc(C)c1 | -12 | ? | ? | -27% | -10% | 29%
Cc1ccc([N+](=O)[O-])cc1S(=O)(=O)Nc1ccc(C(=O)N(C)C)cc1 | 1 | 6% | 3% | -34% | -5% | 54%
COC(=O)C(C)Sc1nnc2cc(C)c3cc(C)cc(C)c3n12 (stereo unspecified) | · | -18% | 8.9µM* | ? | · | 30%
COc1ccccc1CNC(=O)CCn1cnc2ccccc2c1=O | · | 56µM* | 16µM* | 50µM* | · | ?
CC1CCCCN1Cc1nc2ccccc2c(=O)[nH]1 (stereo unspecified) | 5 | 79µM* | 5%[12.7 µM] | -33% | 3% | 15%
Cc1ccsc1C1NC(=O)c2c(sc3c2CCCC3)N1 (stereo unspecified) | -68* | ? | ? | -7% | ? | -15%
CCOc1ccc(C(NC(=O)/C=C/c2ccco2)c2ccc(OC)c(OC)c2)cc1 (stereo unspecified) | 1 | -34% | 28µM* | ? | -9% | -16%
Cc1ccc(N=c2sc(C)c(C)n2C)cc1 | 9 | ? | 45µM* | ? | -8% | -7%
O=C(O)CN1C(=O)/C(=C\c2cccc(OC(=O)c3ccco3)c2)SC1=S | 5 | -24% | 1% | -9% | -21% | -6%
CN1CCC(NCCC(c2ccc(F)cc2)c2ccc(Cl)cc2)CC1 (stereo unspecified) | 2 | 0.71µM* | 25µM* | 50µM* | -9% | -19%[57 µM]
COc1ccc(F)cc1S(=O)(=O)Nc1cc2c3c(c1)CCC(=O)N3CCC2 | 0 | -17% | 9%[0.501 µM] | 9% | -1% | 25%
FC(F)(F)c1ccccc1C1C2=C(Nc3ncnn31)c1ccccc1CCC2 (stereo unspecified) | · | · | ? | -21% | · | ·
COc1ccccc1N1CCN(C(=O)Cc2c(C(=O)O)[nH]c3ccc(Cl)cc23)CC1 | 8 | -6% | -22% | -24% | -6% | 26%
c1ccc(-c2sc3ccccc3c2-c2ccc(OCCN3CCCCC3)cc2)cc1 | 0 | -36% | · | · | 2% | 8%
CCS(=O)(=O)N1CC(=O)N(c2ccc(Cl)cc2C)C(C)(C(=O)NC2CCCCC2)C1 (stereo unspecified) | · | 0% | -3%[59 µM] | 5% | · | 53%
Clc1ccc(CNc2ncnc3[nH]ncc23)c(Cl)c1 | -4 | -13% | · | · | -3% | 22%
SMILES | PI5P4Ka inh | JMJD2A Tudor inh | G9a block | BAZ2B block | PLK1 PBD block | HP1b binding inh
COc1cccc(COCCN2CCN(S(=O)(=O)c3ccccc3)CCC2=O)c1 | · | -5% | · | · | · | 20%
CCc1ccc(S(=O)(=O)Nc2c(NC3CCCCC3)c3ccccc3oc2=O)cc1 | 4 | -8% | 47% | -29% | 3% | 25%
COc1ccc(CCNC(=O)c2cnn(-c3ccc(F)cc3)c2C2CCN(C(=O)OC(C)(C)C)CC2)c(OC)c1 | · | ? | -44%[59 µM] | -6%[57.1 µM] | · | 1%
C#CCOCCOCCOCCNc1nc(N2CCN(C(=O)[C@H](CCCCN)n3cc(C(N)COC(=O)C(F)(F)F)nn3)CC2)nc(N2CCN(C(=O)[C@H](CCCCN)n3cc(C(N)CC(C)C)nn3)CC2)n1 (stereo partly specified) | · | · | ? | 79µM* | · | ·
CC(C)NCC(O)COC1CCC(C(C)(C)C)CC1 (stereo unspecified) | 6 | -7%[11.4 µM] | -42% | 10% | 21µM* | 14%
O=c1[nH]cnc2sc3c(c12)CN(Cc1ccccc1)CC3 | -27 | -12% | 25µM* | 0% | -4% | 2%
CC(C)NC(=S)NNc1nc2ccccc2s1 | -67* | 45µM* | 2.2µM* | -34% | ? | 50µM*
COc1ccc(C)cc1NC(=O)C(OC(=O)C1CC1)c1ccccc1 (stereo unspecified) | 5 | -4% | 40% | 3% | -13% | 33%
C[C@@H]1NC(=O)N(CCCn2ccnc2)C1=O | -5 | -28% | 12% | 50µM* | -8% | 15%
CCCS(=O)(=O)N1CCN(CC2CC3C=CC2C3)CC1 (stereo unspecified) | 1 | -28%[11.4 µM] | 5.6µM* | 50µM* | -16% | ?
O=C1NC(=O)C(=Cc2ccccc2)N1 | -2 | -12% | · | · | 1% | 35%
C[C@H](NC(=O)CCn1nnc2ccccc2c1=O)C(=O)O | -3 | 7% | 28% | -4% | 3% | 24%[57 µM]
N=C(N)SCc1cn(-c2ccccc2)nc1-c1ccc(Br)cc1 | 18 | -27% | 50µM* | -31% | -3% | -10%
Cc1cc(C)c(C)c(S(=O)(=O)ON2C(=O)c3ccccc3C2=O)c1C | -13 | 89µM* | 7.9µM* | -39% | 6.7µM* | -32%
Cc1[nH]c2ccccc2c1/C=N/Nc1cccc(C(=O)O)c1 | -28 | ? | 4µM* | ? | -26% | -15%
COc1ccccc1Cc1nc2ccccc2nc1SCC(=O)Nc1ccccc1C(F)(F)F | · | -12% | 14%[59 µM] | 3% | · | 22%[57 µM]
O=C1c2cccnc2C(=O)N1Cc1ccccc1 | 1 | -16% | 0%[59 µM] | 13% | -3% | 45%
Nc1n[nH]c(C2CC2)c1N=Nc1ccc(Cl)c(Cl)c1 | 48 | ? | 36%[59 µM] | 15% | -2% | ?
